Experimental data from PubChem BioAssay AID1159580 (chemical genetic matrix, 2015).
Where “and” joins values, the source holds several entries; their conditions need not be identical. Equal entries are not always repeated. The whole screen tested about 5,500 compounds, of which about 2,000 (36%) were called active. Another 18% or so got no clear call; they are omitted. Cut-off read from the data, not from the text of the source: active = normalized growth mostly below about 0.91 (no sharp cut-off); inconclusive = no clear call, values can overlap the other calls; inactive = mostly above about 0.92. The list shows a part of the results.

Experiment: chemical genetic growth profiling, strain panel (AID 1159580);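 note: tested at 20 µM; growth read once vehicle control cultures reached saturation at 30 °C; 1 = growth at the plate median or of vehicle wells; lower values mean less growth of the strain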
Conditions: growth OD

Measured: normalized growth

CC1=C(/C=C/C(C)=C/C=C/C(C)=C\C(=O)O)C(C)(C)CCC1
inactive: S. cerevisiae deletion strains, locus YJR075W, strain HOC1, stronger effect = lower value 0.962 and 1.01 | S. cerevisiae deletion strains, locus YKL009W, strain mrt4, stronger effect = lower value 0.94 | S. cerevisiae deletion strains, locus YKL068W, stronger effect = lower value 1 | S. cerevisiae deletion strains, locus YKL085W, strain MDH1 (second series), stronger effect = lower value 0.941 | S. cerevisiae deletion strains, locus YKL085W, strain MDH1, stronger effect = lower value 0.941 | S. cerevisiae deletion strains, locus YKL160W, strain elf1, stronger effect = lower value 0.977 | S. cerevisiae deletion strains, locus YKL190W, strain CNB1, stronger effect = lower value 0.989 | S. cerevisiae deletion strains, locus YKR001C, strain vps1, stronger effect = lower value 0.942 | S. cerevisiae deletion strains, locus YKR026C, strain gcn3, stronger effect = lower value 0.982 | S. cerevisiae deletion strains, locus YKR091W, strain srl3, stronger effect = lower value 0.988 | S. cerevisiae deletion strains, locus YLL001W, strain dnm1, stronger effect = lower value 0.93 | S. cerevisiae deletion strains, locus YLL026W, stronger effect = lower value 0.966 | S. cerevisiae deletion strains, locus YLL041C, strain sdh2, stronger effect = lower value 0.99 | S. cerevisiae deletion strains, locus YLR027C, strain aat2, stronger effect = lower value 0.958 | S. cerevisiae deletion strains, locus YLR039C, strain RIC1, stronger effect = lower value 0.866 | S. cerevisiae deletion strains, locus YLR058C, strain SHM2, stronger effect = lower value 1 | S. cerevisiae deletion strains, locus YLR102C, strain apc9, stronger effect = lower value 1 | S. cerevisiae deletion strains, locus YLR113W, strain HOG1, stronger effect = lower value 1.08 | S. cerevisiae deletion strains, locus YLR221C, strain rsa3, stronger effect = lower value 1.02 | S. cerevisiae deletion strains, locus YLR258W, strain gsy2, stronger effect = lower value 0.992 | S. cerevisiae deletion strains, locus YLR262C, strain YPT6 (second series), stronger effect = lower value 0.925 | S. cerevisiae deletion strains, locus YLR262C, strain YPT6, stronger effect = lower value 0.875 | S. cerevisiae deletion strains, locus YLR268W, strain sec22, stronger effect = lower value 0.966 | S. cerevisiae deletion strains, locus YLR320W, strain mms22, stronger effect = lower value 0.993 | S. cerevisiae deletion strains, locus YLR330W, strain CHS5, stronger effect = lower value 1.01 | S. cerevisiae deletion strains, locus YLR342W, strain FKS1 (second series), stronger effect = lower value 0.952 | S. cerevisiae deletion strains, locus YLR342W, strain FKS1, stronger effect = lower value 0.953 | S. cerevisiae deletion strains, locus YLR357W, strain rsc2, stronger effect = lower value 0.982 | S. cerevisiae deletion strains, locus YLR370C, strain arc18, stronger effect = lower value 0.996 | S. cerevisiae deletion strains, locus YLR371W, strain rom2, stronger effect = lower value 1.01 | S. cerevisiae deletion strains, locus YLR384C, strain iki3, stronger effect = lower value 0.973 | S. cerevisiae deletion strains, locus YLR418C, strain cdc73, stronger effect = lower value 0.846 | S. cerevisiae deletion strains, locus YML016C, strain PPZ1, stronger effect = lower value 1 | S. cerevisiae deletion strains, locus YML032C, strain rad52, stronger effect = lower value 0.978 | S. cerevisiae deletion strains, locus YML120C, strain ndi1, stronger effect = lower value 0.977 | S. cerevisiae deletion strains, locus YML124C, strain tub3, stronger effect = lower value 0.998 | S. cerevisiae deletion strains, locus YMR058W, strain fet3, stronger effect = lower value 0.978 | S. cerevisiae deletion strains, locus YMR078C, strain ctf18, stronger effect = lower value 0.998 | S. cerevisiae deletion strains, locus YMR125W, strain sto1, stronger effect = lower value 1.01 | S. cerevisiae deletion strains, locus YMR129W, stronger effect = lower value 0.987 | S. cerevisiae deletion strains, locus YMR205C, strain PFK2, stronger effect = lower value 0.971 | S. cerevisiae deletion strains, locus YMR223W, strain ubp8, stronger effect = lower value 0.976 | S. cerevisiae deletion strains, locus YMR231W, strain pep5, stronger effect = lower value 0.98 | S. cerevisiae deletion strains, locus YMR263W, strain SAP30, stronger effect = lower value 0.956 | S. cerevisiae deletion strains, locus YMR307W, strain GAS1, stronger effect = lower value 0.909 and 1.05 | S. cerevisiae deletion strains, locus YNL067W, strain RPL9B, stronger effect = lower value 0.951 | S. cerevisiae deletion strains, locus YNL071W, strain lat1, stronger effect = lower value 0.994 | S. cerevisiae deletion strains, locus YNL128W, strain TEP1, stronger effect = lower value 0.985 | S. cerevisiae deletion strains, locus YNL153C, strain GIM3, stronger effect = lower value 0.933 | S. cerevisiae deletion strains, locus YNL175C, strain NOP13, stronger effect = lower value 1.02 | S. cerevisiae deletion strains, locus YNL183C, strain NPR1, stronger effect = lower value 0.952 | S. cerevisiae deletion strains, locus YNL197C, strain WHI3, stronger effect = lower value 1.03 | S. cerevisiae deletion strains, locus YNL209W, strain ssb2, stronger effect = lower value 0.988 | S. cerevisiae deletion strains, locus YNL224C, strain SQS1, stronger effect = lower value 1.01 | S. cerevisiae deletion strains, locus YNL233W, strain BNI4, stronger effect = lower value 0.947 | S. cerevisiae deletion strains, locus YNL248C, strain rpa49, stronger effect = lower value 1.02 | S. cerevisiae deletion strains, locus YNL250W, strain rad50, stronger effect = lower value 0.992 | S. cerevisiae deletion strains, locus YNL271C, strain bni1, stronger effect = lower value 0.994 | S. cerevisiae deletion strains, locus YNL298W, strain CLA4, stronger effect = lower value 0.979 | S. cerevisiae deletion strains, locus YNL307C, strain MCK1, stronger effect = lower value 0.931 | S. cerevisiae deletion strains, locus YNL322C, strain KRE1 (second series), stronger effect = lower value 0.986 | S. cerevisiae deletion strains, locus YNL322C, strain KRE1, stronger effect = lower value 0.997 and 1.03 | S. cerevisiae deletion strains, locus YNR049C, strain mso1, stronger effect = lower value 0.988 | S. cerevisiae deletion strains, locus YNR052C, strain pop2, stronger effect = lower value 1.01 | S. cerevisiae deletion strains, locus YOL006C, strain TOP1, stronger effect = lower value 0.909 | S. cerevisiae deletion strains, locus YOL012C, strain htz1 0.855 | S. cerevisiae deletion strains, locus YOL147C, strain pex11, stronger effect = lower value 0.995 | S. cerevisiae deletion strains, locus YOR001W, strain rrp6, stronger effect = lower value 0.965 | S. cerevisiae deletion strains, locus YOR061W, strain CKA2, stronger effect = lower value 1.01 | S. cerevisiae deletion strains, locus YOR069W, strain VPS5, stronger effect = lower value 1.01 | S. cerevisiae deletion strains, locus YOR070C, strain gyp1, stronger effect = lower value 0.996 | S. cerevisiae deletion strains, locus YOR080W, strain dia2, stronger effect = lower value 0.986 | S. cerevisiae deletion strains, locus YOR083W, strain WHI5 (second series), stronger effect = lower value 1.03 | S. cerevisiae deletion strains, locus YOR083W, strain WHI5, stronger effect = lower value 0.954 | S. cerevisiae deletion strains, locus YOR106W, strain vam3, stronger effect = lower value 0.927 | S. cerevisiae deletion strains, locus YOR136W, strain idh2, stronger effect = lower value 0.991 | S. cerevisiae deletion strains, locus YOR144C, strain elg1, stronger effect = lower value 1.01 | S. cerevisiae deletion strains, locus YOR184W, strain ser1, stronger effect = lower value 0.95 | S. cerevisiae deletion strains, locus YOR231W, strain MKK1, stronger effect = lower value 1.05 | S. cerevisiae deletion strains, locus YOR265W, strain rbl2, stronger effect = lower value 0.987 | S. cerevisiae deletion strains, locus YOR270C, strain vph1, stronger effect = lower value 0.835 | S. cerevisiae deletion strains, locus YOR290C, strain snf2, stronger effect = lower value 1.01 | S. cerevisiae deletion strains, locus YOR316C, strain cot1, stronger effect = lower value 1.01 | S. cerevisiae deletion strains, locus YPL051W, strain arl3, stronger effect = lower value 0.983 | S. cerevisiae deletion strains, locus YPL055C, strain LGE1, stronger effect = lower value 0.918 | S. cerevisiae deletion strains, locus YPL078C, strain atp4, stronger effect = lower value 0.947 | S. cerevisiae deletion strains, locus YPL106C, strain sse1, stronger effect = lower value 1.02 | S. cerevisiae deletion strains, locus YPL240C, strain hsp82, stronger effect = lower value 0.977 | S. cerevisiae deletion strains, locus YPL241C, strain CIN2, stronger effect = lower value 1.01 | S. cerevisiae deletion strains, locus YPL256C, strain CLN2, stronger effect = lower value 1.04 | S. cerevisiae deletion strains, locus YPR119W, strain clb2, stronger effect = lower value 1 | S. cerevisiae deletion strains, locus YPR141C, strain kar3, stronger effect = lower value 0.989 | S. cerevisiae deletion strains, locus YPR163C, strain tif3, stronger effect = lower value 1 | S. cerevisiae deletion strains, locus YPR167C, strain met16, stronger effect = lower value 1 | S. cerevisiae deletion strains, strain wtn01, stronger effect = lower value 0.956 | S. cerevisiae strains, strain wild type, stronger effect = lower value 0.975
